This is a sample that favours compounds with a hit; in the whole collection about 27% have one here.
CYP2C9 inhib – human CYP2C9 inhibition; P11712; CYP2C9 Supersomes, luciferin-H conversion, luminescence; inhibition, % at 5 µM; 96,000 compounds, 20% hits;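 active = blocking of liver enzyme CYP2C9 beyond about 50% at 5 µM, limit read from the data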
Target sequence (P11712 whole entry, looked up): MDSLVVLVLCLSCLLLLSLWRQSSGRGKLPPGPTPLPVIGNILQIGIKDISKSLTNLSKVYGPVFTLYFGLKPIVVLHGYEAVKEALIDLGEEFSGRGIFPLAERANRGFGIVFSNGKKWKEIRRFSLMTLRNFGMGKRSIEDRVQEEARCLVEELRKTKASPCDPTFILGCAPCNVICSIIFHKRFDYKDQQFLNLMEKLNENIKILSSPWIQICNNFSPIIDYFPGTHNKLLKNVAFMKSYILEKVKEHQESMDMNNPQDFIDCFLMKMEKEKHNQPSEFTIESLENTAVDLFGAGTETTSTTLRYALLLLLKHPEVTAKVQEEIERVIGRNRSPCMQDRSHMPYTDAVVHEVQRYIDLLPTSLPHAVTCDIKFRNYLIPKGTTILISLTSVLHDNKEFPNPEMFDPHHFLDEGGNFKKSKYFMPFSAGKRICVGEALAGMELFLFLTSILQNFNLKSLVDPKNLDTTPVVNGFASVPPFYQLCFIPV
PTK2B oligo ant – Pyk2 (human) oligomerization antagonism | Q14289 | Q293 cells, Pyk2 FERM NanoBiT luminescence; hits give low values | z-score (the deposit names both 25 µM and 10 µM) | 99,000 compounds, 0.83% hits | AID 1347419;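 active = Z-score of -3 or lower, scaled per plate to the spread of control and sample wells; inactive = z-score above -3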;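 also: negative z-score means lost luminescence so less FERM oligomerization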
CYP2C19 inhib – blocks human cytochrome P450 2C19 | P33261 | CYP2C19 Supersomes, luciferin-H EGE luminescence, 30 min | inhibition, % at 5 µM | 96,000 compounds, 21% hits | AID 778;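 active = CYP2C19 inhibition above a set limit at 5 µM in the primary screen, cut at about 50% in these data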
CYP2C19 act – activators of human cytochrome P450 2C19. P33261. recombinant CYP2C19, luciferin-H EGE luminescence; hits give high values; 0 = fully inhibited enzyme, 1 = untreated enzyme. activation factor at 5 µM. 96,000 tested, under 10 active. AID 1025;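 active = activation factor of at least 2 at 5 µM in the primary screen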
Cav32 inh – human Cav3.2 channel inhibition, primary screen; AID 449739; 100,000 compounds, 4% hits; Cav3.2-expressing cells, Fluo-4 calcium fluorescence FDSS; hits give low values; B-score at 10 µM;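 active = single-dose well whose peak fluorescence ratio is a statistical outlier from its plate by either plate-standardised score or position-corrected B-score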
CYP2C9 activ – activators of human CYP2C9; recombinant CYP2C9, luciferin-H conversion, luminescence; hits give high values; factor 1 = untreated enzyme, 0 = blocked; activation factor at 5 µM; P11712; AID 1024; 96,000 compounds, 1.4% hits;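 active = activation factor of 2 or more for CYP2C9 at a 5 µM dose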
Numbers stand for hits; 0 = inactive; - = not tested or not shown.

SMILES	CYP2C9 inhib	PTK2B oligo ant	CYP2C19 inhib	CYP2C19 act	Cav32 inh	CYP2C9 activ
Cc1ccc(-n2c(=O)[nH]c3cc(C(=O)NC4CCN(Cc5ccccc5)CC4)ccc3c2=O)cc1	0	0	0	0	0	0
CCCn1c(SCC(=O)Nc2ccccc2Oc2ccccc2)n[nH]c1=O	74	0	81	0	0	0
O=C(Nc1ccc(N2CCN(C(=O)c3ccco3)CC2)c(Cl)c1)c1cc2ccccc2o1	92	-3.1	71	0	-	0
Cc1ccccc1Cn1cc(NC(=O)CSc2nc3c(c(C(F)(F)F)n2)CCc2ccccc2-3)cn1	81	0	0	0	0	0
CCC(C)c1ccc(NC(=O)COC(=O)C2=COCCO2)cc1 (stereo unspecified)	0	0	0	0	0	0
COCCN1Cc2cccc(C(=O)Nc3cccnc3)c2C1=O	0	0	0	0	0	0
CCc1cccc(C)c1NC(=O)CSc1ncn[nH]1	0	0	0	0	0	0
Cc1[nH]c2ccccc2c1C(=O)CN1C(=O)NC2(CC(C)CC(C)(C)C2)C1=O (stereo unspecified)	-	0	-	-	-	-
Cc1cc(C(=O)NCCCN2CCN(C3CCCCC3)CC2)n(-c2ccccc2)n1	0	-	0	0	0	0
CC(=O)Nc1ccc(N2CCN(C(C)=O)CC2)cc1	0	0	0	0	0	0
N#Cc1cccc(NC(=O)CSc2ccc3c4c(cccc24)C(=O)c2ccccc2-3)c1	74	0	0	0	-5.6	0
CCCc1nc2ccccc2c(C(=O)OCC(=O)Nc2cccc(S(=O)(=O)N3CCOCC3)c2)c1CC	0	-4.56	0	0	0	0
CCCn1nnc(NC(=O)c2ccc(Cl)cc2Cl)n1	0	0	88.8	0	0	0
Cc1ccc(C)c2[nH]c(=O)c(CN(Cc3ccco3)S(=O)(=O)c3ccc4c(c3)OCCO4)cc12	67	0	75	0	0	0
Cc1ccn2cc(CSc3ccccc3N)nc2c1	0	0	0	0	0	0
c1ccc(Oc2cccc(CN3CCCCC3)c2)cc1	0	0	50.0	0	0	0
Cc1ccc2c(C)nc(NC3=NCN(CCc4ccccc4)CN3)nc2c1	0	-	0	0	-	0
C=CCn1c(N)c(C(=O)N2CCOCC2)sc1=S	70	0	0	0	0	0
O=C(O)c1ccc(NS(=O)(=O)c2ccc3c(c2)OCCO3)cc1	0	-	0	0	0	0
N#C/C(=C(/O)COC(=O)c1ccc2c(c1)OCCO2)c1nc2ccccc2[nH]1	76.1	0	59.6	0	0	0
CC(C)(CC(=O)N1CCN(c2ccc(Cl)cc2)CC1)CC1=NS(=O)(=O)c2ccccc2N1	78.6	0	63.7	0	-	0
O=C(N/C=N/OCc1ccc(Cl)cc1Cl)NOCc1ncc(C(F)(F)F)cc1Cl	85.8	0	96.9	0	0	0
Cc1ccc(S(=O)(=O)NC(C)(C)CSc2nnc(N)s2)cc1	79.9	0	99.4	0	0	0
C/C(=N\Nc1cc(Cl)nc(C)n1)c1ccc(C)cc1	-	0	-	-	0	-
CSc1nc2ncc3c(n2n1)CC1c2ccccc2CCN1C3=O (stereo unspecified)	55	0	72	0	0	0
SMILES	CYP2C9 inhib	PTK2B oligo ant	CYP2C19 inhib	CYP2C19 act	Cav32 inh	CYP2C9 activ
Cc1nc2ccccc2c(=O)n1NC(=O)c1c(O)c2c(n(CC(C)C)c1=O)CCCC2	-	0	-	-	-11	-
CCCC(=O)NCCc1ccc(F)cc1	0	0	0	0	0	0
O=C(CCc1nc(-c2ccccc2F)no1)NCCN1CCOCC1	0	0	0	0	0	0
CCOC(=O)c1c(-c2ccccc2)csc1NC(=O)CSc1nnnn1C	80	0	0	0	0	0
S=C(Nc1ccccc1)Nc1nc2ccccc2n1CCOc1ccccc1	0	0	0	0	0	0
CO/N=C/NC(=O)c1c(OC)ccnc1Oc1cccc(C(F)(F)F)c1	0	0	58	0	0	0
COc1ccc(C(=O)Nc2nc(-c3cccs3)cs2)cc1	0	0	0	0	-8.9	0
COc1cc2c(cc1OC)CN(C(=O)c1ccccc1C(=O)O)CC2	0	0	0	0	0	0
CCC(=O)NCCn1ccc2ccccc21	0	-	0	0	0	0
COc1ccc(N/C(N)=N/c2nc(CSc3ccc(Cl)cc3)cc(=O)[nH]2)cc1	0	0	66.1	0	0	0
CC(C)CCn1c(Oc2ccccc2Cl)nc2c1c(=O)n(C)c(=O)n2C	85	0	0	0	-4.9	0
CCCCn1c(SCC(=O)N2CCCc3ccccc32)nc2c1c(=O)n(C)c(=O)n2C	63	0	0	0	0	0
COc1ccccc1NC(=O)C1=C(C)Nc2nc(-c3cccs3)nn2C1c1cccnc1 (stereo unspecified)	0	-	0	0	0	0
CC1CCCCC1NC(=O)Cn1ncc2ccccc21 (stereo unspecified)	0	-	0	0	0	0
COc1cc(C2C(C(=O)c3ccc(C)o3)=C(O)C(=O)N2c2cc(C)on2)cc(Br)c1O (stereo unspecified)	65.6	0	0	0	0	0
Cc1ccc(NC(=O)C2CCCN(S(=O)(=O)c3ccc4c(c3)oc(=O)n4C)C2)nc1 (stereo unspecified)	0	-	0	0	0	0
COc1ccc(NC(=O)COC(=O)c2c3c(nc4ccccc24)CCCC3)cc1Cl	0	-4.6	0	0	0	0
CCOC(=O)N1CCN(C(=O)CS(=O)(=O)c2cn(Cc3cccc(F)c3)c3ccccc23)CC1	0	0	0	0	0	0
CCOc1ccc(NC(=O)CN2CCN(CC(=O)c3ccc(OC)c(OC)c3)CC2)cc1	0	0	0	0	0	0
C=CCNC(=O)CSc1ccc(Cl)cc1	0	0	0	0	0	0
O=C(O[C@H]1[C@H](Oc2ccccc2COC(=O)C2(O)C=CCCC2=O)O[C@H](CO)[C@@H](O)[C@@H]1O)c1ccccc1 (stereo partly specified)	-	-	-	-	-4.5	-
O=C(CSCc1ccccc1)NNC(=S)Nc1cccc(Cl)c1Cl	86.7	0	0	0	0	0
CCOC(=O)N1CCC(Nc2c(NCCCN(CC)c3cccc(C)c3)c(=O)c2=O)CC1	0	-	0	0	0	0
Cc1c(NC(=O)c2cc(CC(C)C)on2)c(=O)n(-c2ccccc2)n1C	0	-	0	0	0	0
CC(C)[C@H](NC(=O)NCc1cccs1)C(=O)O	0	0	0	0	0	0
COc1ccc(-c2nnc(SCCC(=O)O)n2-c2ccccc2)cc1OC	0	0	0	0	0	0
Cc1ccccc1Nc1nc(N)nc(CSc2nc3ccccc3c(=O)n2C)n1	82	-3.1	68	0	0	0
Cc1cc(C)c2nc(SCC(=O)N3CCCCC3)c(C#N)cc2c1	0	0	0	0	-	0
CCN(CCCNC(=O)CN(C)S(=O)(=O)c1cccc2nsnc12)c1cccc(C)c1	74	0	0	0	0	0
